This note sets out measurements from publication PMC5540273 (PLoS ONE, 2017).

Details in all cases: concentration: 1 μM, replicates: in singlicate; n = 1
Assay [1] has as its system BMX.
Assay [2] concerns BRAF.
Assay [3] deals with T1, BRK.
T1 construct: gene PTK6

Assay [4] deals with BRSK1.
The test system of assay [5] is BRSK2.
The test system of assay [6] is BTK.
The test system of assay [7] is BUB1.
The test system of assay [8] is CAMK1B.
The subject of assay [9] is CAMK1D.
Assay [10] has as its system CAMK1G.

The structures appear in SMILES notation.
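Further: KINOMEscan kinase panel screen.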

As to `CC(=O)Nc1nc2cnc(Nc3cc(NC(=O)c4cccc(C5(C#N)CC5)c4Cl)ccc3C)nc2s1`, the “%Inh” value in assay [1] stood at 1%; in [2] it was 99.4%; in assay [3], 30%; in assay [4], 10%; in assay [5], 0%; in assay [6], 0%. The “%Inh” value stood at 0% in [7], 0% in [8], 30% in [9] and 0% in assay [10].
As for `c1ccc(Oc2ccc(Nc3ccnc4cc(-c5ccc(CNCCN6CCOCC6)o5)ccc34)cc2)nc1` [GW567145], the “%Inh” value in assay [1] was found to be 20%; in assay [2], 0%; in assay [3], 85%; in assay [4], 0%; in assay [5] it was 0%; in [6], 86%. For the same compound, the “%Inh” value in [7] is listed as 54%; in assay [8], 0%; in assay [9] it was 2%; in assay [10], 0%.
Turning to `Cc1occc1-c1ncc(OC[C@@H](N)Cc2c[nH]c3ccccc23)cc1-c1ccc2[nH]nc(C)c2c1.O=C(O)C(F)(F)F` [GSK682037], the “%Inh” value turned out to be 22% in [1]; 0% in assay [2]; 7% in [3]; 0% in [4]; 0% in assay [5]; 0% in assay [6]. The “%Inh” value in assay [7] is listed as 23%; in assay [8] it was 29%; in assay [9] it was 82%; in [10], 27%.
As to `CC(C)(C)c1ccc2nccc(Nc3cccc(O)c3)c2c1` [GW856795], the “%Inh” value was 0% in assay [1]; 41% in assay [2]; 51% in assay [3]; 0% in assay [4]; 11% in [5]; 43% in [6]. The “%Inh” value in assay [7] came out at 24%; in [8], 68%; in [9], 13%; in [10] it was 0%.
Take `COCCOCCOc1cc2ncc3c4ccc(C#N)cc4[nH]c3c2cc1OC`: the “%Inh” value in [1] is recorded as 35%; in [2], 0%; in assay [3] it was 18%; in [4] it was 0%; in assay [5] it was 12%; in [6], 0%. The “%Inh” value in assay [7] is listed as 96.7%; in [8] it was 14%; in assay [9] it was 25%; in assay [10], 1%.
On to `CCS(=O)(=O)c1ccc(OC)c(Nc2nccc(-c3c(-c4cccc(NC(=O)c5c(F)cccc5F)c4)nn4ncccc34)n2)c1` [GSK326180], for which the “%Inh” value in assay [1] was 0%; in assay [2] it was 90%; in assay [3] it was 93.5%; in assay [4], 0%; in [5] it was 0%; in [6], 15%. In addition, the “%Inh” value was found to be 28% in assay [7], 33% in [8], 12% in assay [9] and 7% in assay [10].
For the compound `CN1CCN(CCCNc2nccc(-c3c(-c4ccc(F)cc4)nn4cc(C(F)(F)F)ccc34)n2)CC1` [GW621581], the “%Inh” value in assay [1] was 0%; in assay [2] it was 41%; in [3], 9%; in [4] it was 2%; in assay [5], 1%; in assay [6], 0%. The “%Inh” value in [7] is on record as 26%; in assay [8], 5%; in assay [9], 11%; in [10] it was 0%.
Turning to `COc1ccc(CNC(=O)NC2CCN(c3ccnc(Nc4ccc(F)cc4)n3)CC2)cc1` [GSK1379788], the “%Inh” value in [1] worked out at 3%; in assay [2], 0%; in [3], 0%; in assay [4] it was 0%; in assay [5] it was 0%; in [6], 0%. Besides, the “%Inh” value was determined as 56% in [7], 7% in assay [8], 15% in assay [9] and 0% in [10].
On to `Cc1cccc(NC(=O)Nc2ccc(Oc3ncnc4ccn(C)c34)cc2)c1`, for which the “%Inh” value was 0% in assay [1]; 0% in [2]; 0% in assay [3]; 0% in [4]; 0% in assay [5]; 91.6% in assay [6]. Further, the “%Inh” value in assay [7] amounted to 0%; in assay [8] it was 14%; in assay [9] it was 6%; in [10], 0%.
As to `Cl.NC(=O)c1cccc(Nc2nccc(Nc3ccc(Oc4c(Cl)cccc4Cl)c(Cl)c3)n2)c1` [GW659009], the “%Inh” value in assay [1] is given as 0%; in [2], 6%; in [3], 76%; in assay [4], 0%; in assay [5], 0%; in assay [6], 36%. Besides, the “%Inh” value came to 17% in [7], 0% in [8], 2% in assay [9] and 0% in [10].
For `Cc1cccc(Nc2nc(N[C@H]3CCNC3)ncc2C(N)=O)c1.Cl` [GSK2197149], the “%Inh” value in assay [1] is given as 16%; in [2] it was 4%; in assay [3], 7%; in [4], 0%; in [5], 0%; in [6], 0%. In addition, the “%Inh” value in [7] is reported as 44%; in assay [8], 68%; in assay [9], 55%; in assay [10], 8%.
With `Cl.Cl.NCC(NC(=O)c1cc(-c2ccccc2)c(-c2ccnc3[nH]ccc23)s1)c1ccccc1` (stereo not shown) [GSK1321561], the “%Inh” value in [1] came to 38%; in assay [2], 9%; in [3], 8%; in [4] it was 0%; in assay [5], 0%; in [6], 0%. Besides, the “%Inh” value in assay [7] is 72%; in [8] it was 24%; in assay [9], 5%; in assay [10], 0%.
Consider `COc1cc2c(cc1OCCN1CCNCC1)ncc1c3ccc(C#N)cc3[nH]c21`, for which the “%Inh” value in assay [1] amounted to 17%; in assay [2] it was 28%; in assay [3] it was 0%; in assay [4], 25%; in assay [5], 0%; in [6], 2%. The “%Inh” value is given as 99% in [7], 28% in assay [8], 30% in [9] and 14% in [10].
As to `Cc1ccc(S(=O)(=O)Nc2ccc(Nc3nccc(Nc4cccc5[nH]ncc45)n3)cc2)cc1` [GSK581271], the “%Inh” value was found to be 5% in [1]; 6% in [2]; 34% in assay [3]; 5% in assay [4]; 0% in assay [5]; 0% in assay [6]. Besides, the “%Inh” value in assay [7] stood at 44%; in assay [8], 7%; in assay [9] it was 8%; in assay [10], 0%.
In the case of `c1ccc(-c2n[nH]cc2Nc2ccnc3ccccc23)nc1` [GW694077], the “%Inh” value in assay [1] was determined as 6%; in assay [2] it was 0%; in [3], 0%; in [4], 0%; in assay [5] it was 0%; in assay [6], 0%. Besides, the “%Inh” value in assay [7] stood at 88%; in [8], 49%; in assay [9] it was 30%; in assay [10], 9%.
`Nc1ncc(-c2cccnc2)c2scc(-c3ccc4c(c3)CCN4C(=O)Cc3ccccc3)c12` [GSK683281]: the “%Inh” value in assay [1] came to 20%; in assay [2], 0%; in assay [3], 68%; in assay [4], 27%; in assay [5], 0%; in [6] it was 0%. Also, the “%Inh” value is 0% in assay [7], 0% in assay [8], 22% in assay [9] and 21% in [10].
